Laboratory results taken from PubChem BioAssay.

These compounds were tested on XIP peptide (Xip251-270) (assay: compounds binding XIP fragment 251-270 – biochemical, small-molecule microarray, fluorescence 635/667 nm, 0.5 µg/mL protein, primary screen (AID 1183)). Conditions: fluorescence 635 nm, higher = more signal.

SMILES	composite z-score
CC(=O)OCC1C2CC[C@H]3C(OCc4ccc(F)cc4C(F)(F)F)OC[C@]4(C)[C@H]3C2=C(CN4C(=O)OC(C)(C)C)[C@H](C)C1COC(C)=O (stereo not given in full)	0.653
O=C1[C@H]2C=C(I)[C@H](C[C@@H]2c2ccccc2)[C@@]12CO2	-0.321
NC(=O)N1C(=O)C2C(C1=O)C1C=C(CCCO)C2C(c2ccc(CN3CCCC3)cc2)N1Cc1sc2ccccc2c1Cl (stereo not given)	0.245
CCCCC(=C=CC[C@H](O)c1ccc(CO)o1)CCO	0.552
O=C(NCC(O)CO)C1N=C(c2ccc(OCCCO)cc2)N(c2ccccc2)O1 (stereo not given)	0.801
CCCCCC1=C2CNC(CC(C)C)(C(=O)OC)C=C2C(C)C1=O (stereo not given)	0.176
COc1ccc([Si](C)(C)[C@H]2[C@H](CC(=O)N3CCC[C@H]3CO)O[C@@]3(C(=O)N(Cc4ccc(N5CCCCC5=O)cc4)c4ccccc43)[C@@H]2C)cc1	0.753
CN(C)CCCCNC(=O)[C@H]1C[C@H]2C(=O)N3CCC[C@H]3C(=O)N2[C@H]1c1cccc(OCCO)c1	0.629
C=CCC(OC(C)=O)[C@@H]1[C@@H](N(Cc2ccc(-c3ccccc3)cc2)C(=O)c2cccc3ccccc23)c2cc(OCCCO)ccc2N1C(=O)Cc1ccc(OC)cc1 (stereo not given in full)	-0.686
COc1ccc(C(=O)Nc2ccc3c(c2)[C@@]2(O[C@H](CCO)[C@@H]([Si](C)(C)c4ccc(OC)cc4)[C@@H]2C)C(=O)N3Cc2ccccc2)cc1	0.466
CCOC(=O)C1=CCC(c2cc3ccccc3[nH]2)N(CCN2CC(C(=O)OCC)=CCC2c2cc3ccccc3[nH]2)C1 (stereo not given)	0.737
CCCC[C@H]1OB(O)C[C@H]2C1=C(COc1ccccc1)C[C@H]1C(=O)C=CC(=O)[C@H]12	-0.114
C=CCNC(=O)[C@H]1[C@@H]2C(=O)O[C@@H](c3ccccc3)[C@@H](c3ccccc3)N2[C@@H](c2ccc(OCCO)cc2)[C@]12C(=O)Nc1ccccc12	0.57
O=C(NCc1ccccc1)[C@@H]1c2ccccc2C(=O)N(Cc2cc(C(F)(F)F)cc(C(F)(F)F)c2)[C@H]1c1ccc(CO)cc1	0.221
CN1C(=O)C2C(C3CC3)C=C3CN(Cc4cccc(Cl)c4)[C@@H]([C@@H](O)Cc4ccccc4)C3C2C1=O (stereo not given in full)	0.74
COc1ccc([Si](C)(C)[C@@H]2[C@@H](CC(=O)N3Cc4ccccc4C[C@H]3CO)O[C@]3(C(=O)N(Cc4cccc(N5CCOC5=O)c4)c4ccccc43)[C@H]2C)cc1	0.672
C=C(COC)/C(=C/C[C@@H](OC(C)=O)c1ccccc1OCCO)c1cnc2ccccc2c1	0.69
C=CCN1C(=O)[C@@]2(O[C@@H](CCn3cc([C@H](O)c4ccccc4)nn3)[C@H]([Si](C)(C)c3ccc(OC)cc3)[C@H]2C)c2cc(N3C(=O)c4cccc5cccc3c45)ccc21	0.21

SMILES	composite z-score
COc1ccc(C(O)C2C=CC3C(=O)N(c4ccccc4)C(=O)C3N2Nc2ccc([N+](=O)[O-])cc2)c2ccccc12 (stereo not given)	0.685
C=C(CCCC)/C(=C/C[C@H](OC(=O)c1ccncc1)c1ccc(OCCO)cc1)c1cnc2ccccc2c1	0.754
CO[C@H]1O[C@H](CO)[C@@H](OC(=O)Nc2ccc3c(c2)OCO3)[C@H](OC(=O)Nc2ccccc2-c2ccccc2)[C@H]1OC(=O)Nc1ccccc1-c1ccccc1	0.873
CC1CC/C=C\[C@H]2OC34C=CCN(c5ccc(Cl)cc5)C(=O)[C@H]3N(CCCCCCO)C(=O)[C@]4(C)C2C(=O)O1 (stereo not given in full)	0.265
O=C1NC(=O)C2C1C=CC(C(O)c1ccc([N+](=O)[O-])cc1)N2Nc1ccccn1 (stereo not given)	0.726
O=C(N1CCOCC1)[C@@]1(Cc2ccccc2)COC(c2ccc(OCCCO)cc2)=N1	0.52
C=CCC(OC(C)=O)[C@@H]1[C@@H](N(Cc2cccc3ccccc23)C(=O)Cc2ccc(OC)cc2)c2cc(OCCCO)ccc2N1C(=O)Cc1ccc2ccccc2c1 (stereo not given in full)	0.296
COC(=O)C(CC#Cc1ccc2c(c1)[C@]1(C(=O)N2)[C@H](c2ccc(OCCO)cc2)N2[C@H](c3ccccc3)[C@H](c3ccccc3)OC(=O)[C@H]2[C@@H]1C(=O)N1CCCCCCC1)C(=O)OC	0.812
COCCCN1C(=O)[C@@]2(c3ccc([N+](=O)[O-])cc3)CC(=O)N(CC34CC5CC(CC(C5)C3)C4)[C@@H]2c2ccc(CO)cc21	0.578
CO[C@H]1O[C@H](CO)[C@@H](OC(=O)Nc2ccccc2-c2ccccc2)[C@H](OC(=O)Nc2ccccc2)[C@H]1OC(=O)Nc1ccccc1	0.915
COCCOC(=O)N1C(=O)[C@@]2(c3cc(C#CCC(C(=O)OC)C(=O)OC)ccc31)[C@H](C(=O)Nc1nc3ccccc3s1)[C@H]1C(=O)O[C@H](c3ccccc3)[C@H](c3ccccc3)N1[C@@H]2c1ccc(OCCO)cc1	0.768
O=C(NC1CC1)[C@@H]1c2ccccc2C(=O)N(Cc2cc(C(F)(F)F)cc(C(F)(F)F)c2)[C@H]1c1ccc(CO)cc1	0.62
CC(C)C[C@@H]1NC(=O)[C@@H]2C[C@H](C(=O)NCCCCCCNC(=O)CS)[C@H](c3cccc(OCCO)c3)N2C1=O	0.839
O=C1N(Cc2ccccc2)c2ccccc2C[C@@]12COC(c1ccc(OCCCO)cc1)=N2	0.308
CC(C)C(=C=CC[C@H](O)c1ccccc1OCCO)C[C@H](O)c1cc(Cl)cc(Cl)c1O	0.622
CCCC#C[Si](O[C@H](CC)c1cn(Cc2ccccc2)nn1)(C(C)C)C(C)C	0.598
OCCCC1=CC(c2ccc(CN3CCCC3)cc2)N(Cc2cccc(OC(F)(F)F)c2)CC1 (stereo not given)	-0.504
